Pf growth 96h = Primary qHTS for delayed death inhibitors of the malarial parasite plastid, 96 hour incubation | P. falciparum luciferase reporter growth, 96 h | Potency, µM (highest dose often 28.7 µM), usual class: inhibitors | hit rate 6.9% among 320,000 | AID 504834, 2011
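96 h incubation, 37 C, 5% CO2, of luciferase-reporter P. falciparum-infected RBCs (2% hematocrit, 0.05% parasitemia final) with test compounds; endpoint luminescence.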
SARS PLP yeast = qHTS of Yeast-based Assay for SARS-CoV PLP; S. cerevisiae expressing SARS-CoV PLpro, growth rescue; hit rate 0.19% among 330,000; Potency, µM (top dose mostly 32.9 µM), usual class: activators; calls by dose curve; also: nearly all actives have a fitted effect of over 55% in size
NS1 inh = qHTS Assay for Inhibitors of Influenza NS1 Protein Function. hit rate 0.4% among 270,000. Potency, µM (doses to about 46.1 µM); calls by dose curve; also: actives are rising curves; nearly all actives have a fitted effect of over 50% in size
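A cell-based growth assay was used: compounds that relieve NS1-induced slow growth of budding yeast raise OD600. Assay medium was yeast nitrogen base with ammonium sulphate and -URA supplement, pH 6.0, with 2% galactose.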
Pf growth 48h = Primary qHTS for delayed death inhibitors of the malarial parasite plastid, 48 hour incubation. P. falciparum luciferase growth in erythrocytes, 48 h. AID 504832, 2011. hit rate 5.9% among 310,000. Potency, µM (doses to about 28.7 µM), usual class: inhibitors
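Compounds are pin-transferred into medium, infected erythrocytes (2% hematocrit, 0.1% parasitemia final) are added, and plates sit one parasite generation at 37 C in 5% CO2. Detection reagent is then added and luminescence measured.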
A number is an active result; 0 = inactive; ? = inconclusive; - = no result given; [ ] = another dose, or the depositor's remark. Compounds with a hit are over-represented: about 10% of the library has one in this group of screens. Unless noted, calls follow the shape of the dose curve; as a rule, active = well fitted inhibition curve with a large enough effect; inconclusive = small, poorly fitted or top-dose-only effect, or another doubt; inactive = no such curve, though single readings can be large or run the other way.

SMILES	Pf growth 96h	SARS PLP yeast	NS1 inh	Pf growth 48h
CN(C(=O)c1ccc(NC(=O)Cc2ccc(NC(=O)C3CCN(C(=O)c4ccccc4)CC3)cc2)cc1)C1CC1	6.6µM	0	-	?
COc1ccccc1C(=O)Nc1nnc(S(=O)(=O)N(C)Cc2ccccc2)s1	0	?	0	0
CCOC(=O)[C@H]1[C@H]2COc3ccc(Cl)cc3[C@@H]2N2C(=O)c3ccc(F)cc3NC(=O)[C@@]12C	?	0	-	12µM
O=C(NNc1ccccc1[N+](=O)[O-])Nc1ccc(Cl)c(Cl)c1	?	0	0	0
CC(C)(C)OC(=O)NCCCCCNC(=O)c1nc[nH]c1C(=O)N1CCN(C(=O)OC(C)(C)C)CC1	?	0	-	?
Cc1cc(O)c(C(C)C)cc1NC(=O)c1ccc(Cl)cc1	?	0	0	?
Cc1cccc(CNc2ccc(S(=O)(=O)N3CCCCC3)cc2)c1	?	0	-	?
CC(=O)c1cccc(Nc2cc(C)nc3c(C)cccc23)c1	0	0	0	12µM
Cc1cc2ccccc2c(=O)n1CC(=O)NCC(=O)N1CCCC1	11.7µM	0	0	0
COc1ccccc1C(CNc1ccc(S(=O)(=O)N2CCCC2)cc1[N+](=O)[O-])N(C)C (stereo not drawn)	?	0	0	0
CNC[C@@H](SC)c1ccc(O)c(O)c1	-	-	0	-
O=C(CN(Cc1ccco1)Cc1ccco1)Nc1cc(S(=O)(=O)N2CCCCC2)ccc1Cl	?	0	-	13.1µM
CC(=O)N1CC(C)Sc2ccc(S(=O)(=O)NC(C)c3ccccc3)cc21 (stereo not drawn)	13µM	0	0	0
CCOC(=O)c1ccc(Nc2cc(C)nc(C)c2C(=O)OCC)cc1	-	0	0	0
COc1cc([N+](=O)[O-])ccc1NC(=O)Nn1cnnc1	13µM	0	0	0
CCC1(C)Cc2ccccc2-c2nc(NCCCO)[nH]c(=O)c21 (stereo not drawn)	0	0	0	0
COc1cccc(C(=O)Nc2cccc(-c3nnc(-c4ccccc4)o3)c2)c1	-	-	0	-
COc1ccc(-c2cc3nc4ccccc4n3c(N)c2C#N)cc1	0	0	0	0
O=C(C[n+]1cccc(NC(=O)c2ccccc2)c1)c1ccc(NC(=O)c2ccccc2)cc1	?	0	?	?
CCc1ccc(-c2nc(CN3CCC(C(=O)N4CCN(c5ccccc5)CC4)CC3)c(C)o2)cc1	1.9µM	0	0	0
CCOc1ccc(OCCCCN(C)C)cc1	0	0	0	0
CN(C)c1ccc(Nc2nc(N)c3ccccc3n2)cc1	8.3µM	0	0	?
COc1ccc(-c2csc(N(Cc3ccccc3)C(=O)COc3ccc(Cl)cc3)n2)cc1	?	0	0	0
Cc1ccc(CNC(=O)CCn2cc(-c3ccc(F)cc3)nc2-c2ccncc2)cc1	?	0	-	8.28µM
Cc1ccc(-c2nnn(CC(=O)N(CC(=O)NC3CCCC3)c3cnc4ccccc4c3)n2)o1	9.28µM	0	0	?
SMILES	Pf growth 96h	SARS PLP yeast	NS1 inh	Pf growth 48h
COc1cccc(C2c3c(C)nn(-c4ccc([N+](=O)[O-])cc4)c3N=C3C(=O)Nc4ccccc4N32)c1 (stereo not drawn)	?	0	-	?
Cc1ccc(NCc2n[nH]c(=S)n2-c2cccc(Cl)c2)cc1	?	0	-	0
Cc1ccc(Sc2ccc(NC(=O)CCl)cc2)c(C)c1	?	0	-	8.3µM
COC(=O)[C@]1(Cc2ccccc2)N[C@H](c2ccc(-c3ccc(F)cc3)cc2)[C@@H]2C(=O)N(C)C(=O)[C@@H]21	13µM	0	-	?
CCOCCOc1cccc(C(=O)NC(C)c2ccc3ccccc3c2)c1 (stereo not drawn)	?	0	0	0
Cn1c(=O)c2[nH]c(N=Nc3ccc(N)cc3N)nc2n(C)c1=O	0	0	0	0
Cc1ccc(NS(=O)(=O)c2cc([N+](=O)[O-])ccc2NNC(=S)Nc2cc(C)ccc2C)c(C)c1	9.3µM	0	13µM	15µM
CC(C)(C)CN1CCN(CC#Cc2ccccc2)CC1CCO (stereo not drawn)	?	0	0	0
Cc1ccc(S(=O)(=O)NCCC(=O)OCC(=O)NCCc2ccccc2)cc1C	0	0	-	0
COC(=O)C1C(=O)C2=C(CC1C)NC(=O)CC2c1ccccc1 (stereo not drawn)	0	0	0	?
Cc1ccc(S(=O)(=O)N(C)CC(=O)N2CCN(Cc3ccccc3)CC2)cc1	0	-	0	0
Cc1cc(N2CCC(N(C)C3CCCC3)CC2)nc2cc(O)ccc12	0	0	0	1.9µM
O=C(NCCCCc1ccccc1)C12CN(Cc3ccccc3)CC1C(c1cccc([N+](=O)[O-])c1)=NO2 (stereo not drawn)	?	?	?	4.7µM
CCN1C=CC2=C(C#N)C(N)C(C#N)(C#N)C(c3ccccc3C(F)(F)F)C2C1 (stereo not drawn)	?	0	0	2.9µM
Cc1ccc(-c2cn(CCN)c(-c3ccc(Cl)nc3)n2)cc1	0	0	-	10µM
Cc1ccc(C(=O)C[n+]2ccc(Cc3ccccc3)cc2)cc1	8.3µM	0	-	?
CC1CCCCN1C(=S)NCc1ccco1 (stereo not drawn)	0	0	-	0
CC(NCCC(c1ccccc1)c1ccccc1)c1ccccc1 (stereo not drawn)	11µM	0	0	13µM
CC/C(=N\N1CCCCCC1)c1c(O)n(-c2ccccc2C)c(=O)[nH]c1=O	4.7µM	0	0	?
COc1ccccc1NC(=O)c1c(N=Cc2cccc([N+](=O)[O-])c2)cnn1C	0	0	0	0
Cc1nc2c(c(=O)n1Cc1ccccc1Cl)c1nc3ccccc3nc1n2Cc1ccco1	?	0	?	?
CC(C)CCN1CCN(Cc2ccc(C#CCCO)cc2)CC1CCO (stereo not drawn)	12µM	0	0	0
CCOC(=O)Cn1c(=NC(=O)c2ccc([N+](=O)[O-])s2)sc2ccccc21	3.7µM	0	0	9.3µM
Cc1csc(NC(=O)CSc2nnc(CCNC(=O)c3cccs3)n2C)n1	?	0	0	?
O=C(/C=C/c1ccc(Cl)cc1Cl)N1CCN(c2ccc([N+](=O)[O-])c(N3CCOCC3)c2)CC1	?	0	0	0
SMILES	Pf growth 96h	SARS PLP yeast	NS1 inh	Pf growth 48h
CC(=O)Nc1ccc(S(=O)(=O)NCc2ccc3c(c2)cc(C)n3C)cc1	?	0	0	-
COc1ccc(C(=O)/C=C/c2cccc(OCc3ccccc3)c2)cc1CSCC(=O)O	4.7µM	0	0	9.3µM
O=C1CN(C(=O)COC(=O)c2ccc(Cl)c(S(=O)(=O)N3CCCCC3)c2)c2ccccc2N1	-	0	-	-
CC1CN(C(=O)c2cc(Br)c(Br)s2)CC(C)O1 (stereo not drawn)	?	0	-	0
COc1ccc(-c2nnc(CSc3nnc(-c4ccncc4)n3C3CCCCC3)o2)cc1OC	9.3µM	0	0	?
CCOc1ccccc1-n1c(CNc2ccc(F)cc2)nnc1SCC(=O)NCc1ccco1	0	0	0	12µM
Cc1cccc2c(N=Nc3ccc(S(=O)(=O)Nc4cccc(Cl)c4)cc3[N+](=O)[O-])c(O)[nH]c12	?	0	0	6.57µM
COc1cccc(C(=O)Nc2ccccc2C(=O)NCC2CCCO2)c1 (stereo not drawn)	?	0	0	0
CN(C)S(=O)(=O)c1cccc(N=C2NN=C(c3ccccc3)CS2)c1	2.3µM	0	0	13µM
